Measurements published in PubChem BioAssay.
“And” between values parts separate entries of the source, which are not always exact repeats. Equal entries are not always repeated. Records with an inconclusive call do not appear. The source made the active and inactive calls.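 Rule for the calls, unless noted: active = normalized viability below 100% at a tested concentration; inactive = the rest.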

How the values were obtained:
[1] = viability loss in pontine glioma line – cell-based, SU-DIPG-XXV, MIPE5.0, CellTiter-Glo, qHTS, dose response (AID 1347065; cut-off not given, nearly all actives have AC50 up to about 26 µM;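 note: cells exposed to compound for 48 hours before ATP readout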); details: CellTiter-Glo ATP luminescence
[2] = growth inhibition of DIPG cells – cell-based, MIPE4.0 library, CellTiter-Glo luminescence, qHTS (AID 1347066; cut-off not given, nearly all actives have AC50 up to about 30 µM;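 note: cells exposed to compound for 48 hours before readout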); details: SU-DIPG-VI viability, CellTiter-Glo ATP luminescence
[3] = JHH-DIPG-1 glioma cell viability, MIPE5.0 library, CellTiter-Glo luminescence, qHTS (AID 1347067; cut-off not given, nearly all actives have AC50 up to about 26 µM;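 note: cells exposed to compound for 48 hours before readout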); details: JHH-DIPG-1 glioma viability, CellTiter-Glo ATP luminescence
[4] = growth inhibition of DIPG cells – cell-based, MIPE5.0 library, qHTS (AID 1347068; cut-off not given, nearly all actives have IC50 up to about 30 µM); details: SU-DIPG-XXV viability
[5] = blockers of cellular phospholipid synthesis – cell-based, LOPAC library, screen 4, primary screen (AID 1347384; call rule not given here); details: animal cells, phospholipid biosynthesis inhibition screen; at 10 µM
[6] = MELAS cybrid and Rieske KO viability enhancers – cell-based, MELAS cybrids, Rieske KO mouse fibroblasts, CellTiter-Glo, primary screen (AID 1508586;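 active = mean z-score across replicates of 1.96 or higher in either the MELAS or the Rieske mutant cell line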;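 note: z relative to plate mean and SD of compound and empty wells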); details: low glucose
[7] = viability loss with induced miR-34 in A549 – imaging, A549 dox-inducible miR-34, nuclei and caspase counts, primary screen (AID 1347080;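 active = compounds whose cell count with miR-34 switched on is under 0.7 times the count with it off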); details: A549 miR-34 inducible, Hoechst nuclei count, 48 h
[8] = compounds altering HSF1 focus formation in cells – imaging, Selleck Cancer Library (AID 1347162; in the data active = plate-normalised HSF1 focus index below about 0.46); details: human cells, HSF1 nuclear foci imaging, at 10 µM; SSMD: measured here: HSF1 foci SSMD mean; cell count: measured here: cell number; plate-normalised HSF1 focus index: stronger effect = lower value
[9] = drug combination growth inhibition, ovarian cancer – cell-based, oncology-focused library, rucaparib conditional, profiling panel (AID 1508598); details: patient-derived ovarian cancer cells, CellTiter-Glo viability, 144 h, stronger effect = lower value
[10] = biological target: NAD(+) hydrolase SARM1 (Homo sapiens) (UniProt Q6SZW1); assay: blocking NAD cleavage by SARM1 SAM-TIR – cell lysate, NAD-Glo luminescence (AID 1508614;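 active = compound whose remaining NAD level is above about 45 nM, limit read from the data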;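 note: higher remaining NAD means stronger inhibition of SARM1 NADase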); details: SAM-TIR HEK293T lysate NADase, at 1 µM, stronger effect = higher value
[11] = biological target: Mitogen-activated protein kinase 7 (Homo sapiens) (UniProt Q13164); assay: Gal4-ERK5 driven luciferase induction – cell-based, HTS, primary screen (AID 1508626;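 active = luciferase signal above three times the same-plate solvent-only control wells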;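 note: luciferase driven by Gal4-ERK5 fusion binding five Gal4 sites before minimal TATA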); details: HeLa Gal4-ERK5 transactivation, 18 h, at 5 µM, stronger effect = higher value
[12] = galactose survival enhancers in mitochondrial complex I cybrids – cell-based, galactose medium, ATP luminescence, primary screen (AID 1645843;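 active = z-score of at least 1.8 in each of two replicates, scored against plate mean and spread of sample wells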;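 note: positive z means more ATP and so rescue of galactose-driven cybrid death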); details: complex I mutant cybrid cells, 72 h, stronger effect = higher value
[13] = MELAS cybrid survival, CellTiter-Glo 48 h, stronger effect = higher value
[14] = Rieske KO mouse fibroblast survival, CellTiter-Glo 72 h
[15] = stronger effect = lower value, cell number ratio, induced over uninduced
[16] = measured here: relative caspase fold change +Dox/-Dox
[17] = measured here: total cells with miR-34 induction, stronger effect = lower value
[18] = measured here: total cells without miR-34 induction

Chain of NAD(+) hydrolase SARM1 (Homo sapiens) (Q6SZW1 whole entry, looked up, the tested form may be a part): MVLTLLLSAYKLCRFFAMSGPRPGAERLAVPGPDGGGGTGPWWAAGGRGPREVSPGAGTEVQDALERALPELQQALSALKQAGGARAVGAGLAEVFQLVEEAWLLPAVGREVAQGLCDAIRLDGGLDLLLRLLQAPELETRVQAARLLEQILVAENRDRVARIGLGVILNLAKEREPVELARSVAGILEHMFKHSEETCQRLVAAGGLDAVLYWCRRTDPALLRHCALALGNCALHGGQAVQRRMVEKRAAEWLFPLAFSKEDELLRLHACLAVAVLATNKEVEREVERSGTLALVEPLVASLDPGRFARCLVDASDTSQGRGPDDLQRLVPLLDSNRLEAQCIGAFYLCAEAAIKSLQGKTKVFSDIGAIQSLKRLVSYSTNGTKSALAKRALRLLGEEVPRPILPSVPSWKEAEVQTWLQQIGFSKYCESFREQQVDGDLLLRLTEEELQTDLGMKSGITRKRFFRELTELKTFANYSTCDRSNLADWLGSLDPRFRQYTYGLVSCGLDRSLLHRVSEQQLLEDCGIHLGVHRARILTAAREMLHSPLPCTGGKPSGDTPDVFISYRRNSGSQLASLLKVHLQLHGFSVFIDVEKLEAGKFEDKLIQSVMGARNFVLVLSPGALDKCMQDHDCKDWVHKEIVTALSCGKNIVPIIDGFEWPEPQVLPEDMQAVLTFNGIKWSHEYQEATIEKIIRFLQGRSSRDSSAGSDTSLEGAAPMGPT
Chain of Mitogen-activated protein kinase 7 (Homo sapiens) (Q13164 whole entry, looked up, the tested form may be a part): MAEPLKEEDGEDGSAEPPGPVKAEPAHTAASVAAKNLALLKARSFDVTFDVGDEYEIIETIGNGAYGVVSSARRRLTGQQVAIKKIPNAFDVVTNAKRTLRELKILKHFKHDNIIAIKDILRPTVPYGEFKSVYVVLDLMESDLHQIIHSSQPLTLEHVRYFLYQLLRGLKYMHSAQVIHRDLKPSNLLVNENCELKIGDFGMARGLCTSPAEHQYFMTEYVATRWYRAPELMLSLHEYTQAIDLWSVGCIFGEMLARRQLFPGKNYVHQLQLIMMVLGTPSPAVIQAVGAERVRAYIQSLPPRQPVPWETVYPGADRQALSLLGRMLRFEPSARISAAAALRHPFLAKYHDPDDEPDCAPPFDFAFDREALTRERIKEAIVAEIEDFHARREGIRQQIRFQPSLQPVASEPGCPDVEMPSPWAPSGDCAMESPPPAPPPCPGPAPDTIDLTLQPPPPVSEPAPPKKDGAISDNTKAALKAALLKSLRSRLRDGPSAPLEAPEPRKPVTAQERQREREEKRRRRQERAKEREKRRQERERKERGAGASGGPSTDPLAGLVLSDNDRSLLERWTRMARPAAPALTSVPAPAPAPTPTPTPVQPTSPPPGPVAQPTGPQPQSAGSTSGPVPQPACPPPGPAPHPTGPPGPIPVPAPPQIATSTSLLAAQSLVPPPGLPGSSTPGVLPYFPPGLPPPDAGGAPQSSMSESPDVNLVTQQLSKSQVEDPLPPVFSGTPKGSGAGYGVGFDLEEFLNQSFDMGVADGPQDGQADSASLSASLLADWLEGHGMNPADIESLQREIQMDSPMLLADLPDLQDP

Clc1ccc2nsnc2c1NC1=NCCN1
inactive: outcome [1] | outcome [2] | outcome [3] | outcome [4] | outcome [5] | z-score [6, 13] -0.43 and 0.0544 and -0.148
0.606 and 0.144 and -1.3: z-score [6, 14]

COc1cc2c(N3CCN(C(=O)Nc4ccc(OC(C)C)cc4)CC3)ncnc2cc1OCCCN1CCCCC1
0.871: SSMD [8]
7400 and 5330: cell count [7, 17]
active: viability ([9]; at 0.000305 µM, OCI-P5x cells, with rucaparib 20 µM, 100% = cells with rucaparib alone) 86.7% | viability ([9]; at 0.000305 µM, OCI-P5x cells, without rucaparib) 88.3% | viability ([9]; at 0.00122 µM, OCI-P5x cells, with rucaparib 20 µM, 100% = cells with rucaparib alone) 97% | viability ([9]; at 0.00122 µM, OCI-P5x cells, without rucaparib) 88.4% | viability ([9]; at 0.00488 µM, OCI-C5x cells, without rucaparib) 97.5% | viability ([9]; at 0.00488 µM, OCI-P5x cells, without rucaparib) 96.8% | viability ([9]; at 0.0195 µM, OCI-C5x cells, without rucaparib) 98.4% | viability ([9]; at 0.0195 µM, OCI-P5x cells, without rucaparib) 92.4% | viability ([9]; at 0.0781 µM, OCI-P5x cells, without rucaparib) 94.2% | viability ([9]; at 0.313 µM, OCI-P5x cells, without rucaparib) 90.4% | viability ([9]; at 1.25 µM, OCI-P5x cells, without rucaparib) 90% | viability ([9]; at 5 µM, OCI-P5x cells, without rucaparib) 86.2%
8380 and 5450: cell count [7, 18]
inactive: outcome [1] | outcome [3] | outcome [4] | fold change [7, 15] 0.882 and 0.979 | plate-normalised HSF1 focus index [8] 1.05 | z-score [6, 13] -0.531 | viability ([9]; at 0.000305 µM, OCI-C5x cells, with rucaparib 10 µM, 100% = cells with rucaparib alone) 113% | viability ([9]; at 0.000305 µM, OCI-C5x cells, without rucaparib) 103% | viability ([9]; at 0.00122 µM, OCI-C5x cells, with rucaparib 10 µM, 100% = cells with rucaparib alone) 104% | viability ([9]; at 0.00122 µM, OCI-C5x cells, without rucaparib) 105% | viability ([9]; at 0.00488 µM, OCI-C5x cells, with rucaparib 10 µM, 100% = cells with rucaparib alone) 112% | viability ([9]; at 0.00488 µM, OCI-P5x cells, with rucaparib 20 µM, 100% = cells with rucaparib alone) 114% | viability ([9]; at 0.0195 µM, OCI-C5x cells, with rucaparib 10 µM, 100% = cells with rucaparib alone) 109% | viability ([9]; at 0.0195 µM, OCI-P5x cells, with rucaparib 20 µM, 100% = cells with rucaparib alone) 130% | viability ([9]; at 0.0781 µM, OCI-C5x cells, with rucaparib 10 µM, 100% = cells with rucaparib alone) 113% | viability ([9]; at 0.0781 µM, OCI-C5x cells, without rucaparib) 105% | viability ([9]; at 0.0781 µM, OCI-P5x cells, with rucaparib 20 µM, 100% = cells with rucaparib alone) 115% | viability ([9]; at 0.313 µM, OCI-C5x cells, with rucaparib 10 µM, 100% = cells with rucaparib alone) 119% | viability ([9]; at 0.313 µM, OCI-C5x cells, without rucaparib) 113% | viability ([9]; at 0.313 µM, OCI-P5x cells, with rucaparib 20 µM, 100% = cells with rucaparib alone) 146% | viability ([9]; at 1.25 µM, OCI-C5x cells, with rucaparib 10 µM, 100% = cells with rucaparib alone) 123% | viability ([9]; at 1.25 µM, OCI-C5x cells, without rucaparib) 117% | viability ([9]; at 1.25 µM, OCI-P5x cells, with rucaparib 20 µM, 100% = cells with rucaparib alone) 105% | viability ([9]; at 5 µM, OCI-C5x cells, with rucaparib 10 µM, 100% = cells with rucaparib alone) 158% | viability ([9]; at 5 µM, OCI-C5x cells, without rucaparib) 138% | viability ([9]; at 5 µM, OCI-P5x cells, with rucaparib 20 µM, 100% = cells with rucaparib alone) 115% | remaining NAD [10] 10 nM
7020: cell count [8]
0.343: z-score [6, 14]
1.09 and 0.885: fold change [7, 16]

CCOC(=O)[C@H](CCc1ccccc1)N[C@@H](C)C(=O)N1CCC[C@H]1C(=O)O
inactive: outcome [1] | outcome [2] | outcome [3] | fold change [7, 15] 0.896 and 0.877 and 0.886 | z-score [6, 13] -1.03 and -0.334 | remaining NAD [10] 10 nM | luciferase signal [11] 64 AU | z-score [12] 0.27
8260 and 11300 and 10300: cell count [7, 17]
-0.133 and -0.361: z-score [6, 14]
9220 and 12900 and 11600: cell count [7, 18]
0.827 and 3.26 and 1.44: fold change [7, 16]

O=C(O)/C=C/c1ccc(Cn2ccnc2)cc1
0.0439 and 0.14: z-score [6, 14]
inactive: outcome [1] | outcome [2] | outcome [4] | z-score [6, 13] -1.23 and 0.348 | z-score [12] 0 and 0.26
